Consider 21 compounds from PubChem BioAssay (NCI).

Compounds without any hit were thinned out: in the full panel of roughly 79,000, 15% have a hit. Unmarked numbers belong to inactive results. Calls of active or inactive are those of the source. No stated cut-off is given here; in the data, active means growth inhibition above about 70%; inactive means the rest.

A short description of experiment [1]: NCI Yeast Anticancer Drug Screen. Data for the rad50 strain (AID 155).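 Further: 0% = growth of vehicle-only cultures of the same strain.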 To be noted: S. cerevisiae rad50 strain growth inhibition, active compounds read high; at 50.0 µM unless noted. The procedure, abridged: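 Readout: growth inhibition relative to vehicle-treated cultures. Compound exposure was carried out in a genetically defined yeast strain deficient in DNA damage repair.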

Experiment [2] in a line: NCI Yeast Anticancer Drug Screen. Data for the mec2-1 strain (AID 157). To be noted: S. cerevisiae mec2-1 strain, active compounds read high; at 50.0 µM unless noted. The procedure, abridged: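 Growth inhibition is read against vehicle-treated controls after compound exposure of the mec2-1 yeast strain, which is defective in DNA damage repair or cell cycle control.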
Experiment [3] in a line: NCI Yeast Anticancer Drug Screen. Data for the sgs1 mgt1 strain (AID 161).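 Further: 0% = growth of cultures given vehicle only.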 The settings on record: S. cerevisiae sgs1 mgt1 strain, active compounds read high; at 50.0 µM unless noted. Put shortly: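 Compounds are added to genetically altered yeast, and growth is compared with cultures given vehicle alone to give percent inhibition.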
Experiment [4] is described as follows: NCI Yeast Anticancer Drug Screen. Data for the cln2 rad14 strain (AID 165).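 Further: 0% = growth equal to vehicle treated cultures.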 The settings on record: S. cerevisiae cln2 rad14 strain, active compounds read high; at 50.0 µM unless noted. Put shortly: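 Growth inhibition, relative to vehicle-treated controls, is the read-out. The test organism is a yeast strain with defined genetic alterations, cln2 rad14.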
A short description of experiment [5]: NCI Yeast Anticancer Drug Screen. Data for the bub3 strain (AID 167). To be noted: S. cerevisiae bub3 mutant strain, active compounds read high; at 50.0 µM unless noted. Put shortly: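 Readout: yeast growth inhibition, expressed relative to vehicle-only wells. The test organism is a mutant strain from a panel with lesions in DNA repair or checkpoint genes.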
A short description of experiment [6]: NCI Yeast Anticancer Drug Screen. Data for the mlh1 rad18 strain (AID 175). To be noted: S. cerevisiae mlh1 rad18 strain growth inhibition, active compounds read high; at 50.0 µM unless noted. The procedure, abridged:
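Cells of a genetically altered yeast strain, deficient in DNA damage repair, were treated with compound. Their growth was then compared with that of vehicle-treated cultures to give inhibition.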

As to `CC(=O)CC(=O)NCC1CCC(CNC(=O)CC(C)=O)CC1` (stereo unspecified), the growth inhibition in experiment [1] was -26.6%; in experiment [2], -33%; in experiment [3], -13.9%; in experiment [4] it was -1.45%; in experiment [5] it was -54.3%; in experiment [6] it was -48.8%.

In the case of `NC(=O)C(O)c1c[nH]c2ccccc12` (stereo unspecified), the growth inhibition is 3.7% in experiment [1]; 1.75% in experiment [2]; -1.45% in experiment [3]; 6.4% in experiment [4]; -15% in experiment [5]; 8.2% in experiment [6].

As to `COC(=O)c1cc2c(cc1/C=C/C=O)OCO2`, the growth inhibition in experiment [1] is -20%; in experiment [2] it was -15.8%; in experiment [3], -19.4%; in experiment [4], -27.9%; in experiment [5], -11%; in experiment [6] it was 13.8%.

Turning to `c1ccc(C2Cc3ccccc3C2c2ccccc2)cc1` (stereo unspecified), the growth inhibition was 9.85% in experiment [1]; 11% in experiment [2]; 22.8% in experiment [3]; -17.8% in experiment [4]; -7.6% in experiment [5]; -13.3% in experiment [6].

On to `C=CCNC(=S)NNc1nc(C)cc(=O)[nH]1`, for which the growth inhibition in experiment [1] is 30.1%; in experiment [2] it was -27.9%; in experiment [3] it was 11.7%; in experiment [4] it was 5.55%; in experiment [5], 5.95%; in experiment [6], 4.3%.

Consider `COC(C)(/C(C)=N/O)c1ccc(-c2ccccc2)cc1` (stereo unspecified), for which the growth inhibition in experiment [1] is 7.85%; in experiment [2], -7.95%; in experiment [3], 2.8%; in experiment [4], -0.65%; in experiment [5], 16.6%; in experiment [6] it was 19.7%.

Take `O=C(O)c1cc([N+](=O)[O-])c(O)c2ccccc12`: the growth inhibition in experiment [1] was 9.15%; in experiment [2], 2.8%; in experiment [3], 6.1%; in experiment [4] it was -22.1%; in experiment [5] it was -16.1%; in experiment [6], 21.8%.

With `COc1ccc(C2Oc3cc(OC)c(O)cc3[C@@H]2C)cc1` (stereo partly specified), the growth inhibition in experiment [1] is -7.35%; in experiment [2], 28.6%; in experiment [3] it was 2.55%; in experiment [4] it was 15.6%; in experiment [5] it was 54.8%; in experiment [6], 31%.

On to `N#C/C(=C1/c2cc([N+](=O)[O-])ccc2-c2c1cc([N+](=O)[O-])cc2[N+](=O)[O-])N1CCCCC1`, for which the growth inhibition in experiment [1] is -25.4%; in experiment [2], -5.3%; in experiment [3], 2.5%; in experiment [4], -17.8%; in experiment [5] it was -22.8%; in experiment [6], -13.7%.

On to `O=C1COC(=O)CO1`, for which the growth inhibition in experiment [1] is -15.6%; in experiment [2], -18.9%; in experiment [3] it was -5.7%; in experiment [4], 34.2%; in experiment [5], 8.55%; in experiment [6] it was -10.7%.

Take `Cc1cccc(C)c1NC(=O)CCc1nnc2s/c(=C\c3ccc(N(C)C)cc3)c(=O)n12`: the growth inhibition is 29.8% in experiment [1]; 30.1% in experiment [2]; 25.6% in experiment [3]; 0.15% in experiment [4]; 4.85% in experiment [5]; 10.3% in experiment [6].

With `Cc1ccc(Cl)cc1NC(=O)c1ccccc1`, the growth inhibition in experiment [1] is 3.45%; in experiment [2] it was -1.25%; in experiment [3], -8.5%; in experiment [4], -28.9%; in experiment [5], -18.1%; in experiment [6] it was 14.8%.

On to `c1ccc2cnncc2c1`, for which the growth inhibition is 0.35% in experiment [1]; -0.55% in experiment [2]; -11.8% in experiment [3]; 4.35% in experiment [4]; 11.7% in experiment [5]; 0.25% in experiment [6].

`CNc1cc(C(C)C)ccc1C`: the growth inhibition in experiment [1] was 4.1%; in experiment [2], 8.75%; in experiment [3], 10.7%; in experiment [4] it was 0.85%; in experiment [5], 17.1%; in experiment [6], 3.25%.

As to `CN(Cc1ccccc1Cl)C(=S)NC1CCCCC1`, the growth inhibition in experiment [1] is 62%; in experiment [2], 88.8% (active); in experiment [3], 86% (active); in experiment [4], 34.8%; in experiment [5], 81.3% (active); in experiment [6], 85.5% (active).

`Cc1ccc(C(=O)C2C(=O)C(=O)OC2C2OC(=O)C(=O)C2C(=O)c2ccc(C)cc2)cc1` (stereo unspecified): the growth inhibition was 43.8% in experiment [1]; 25.1% in experiment [2]; 39.5% in experiment [3]; 31.2% in experiment [4]; -4.55% in experiment [5]; 42.8% in experiment [6].

As for `O=C(CCCl)Nc1ccc(C(=O)CCc2cccc(NC(=O)CCCl)c2)cc1`, the growth inhibition is 28.9% in experiment [1]; 2.65% in experiment [2]; 7.75% in experiment [3]; 22.5% in experiment [4]; -0.65% in experiment [5]; 6.3% in experiment [6].

In the case of `C=CCOCn1cnc2c(N)ncnc21`, the growth inhibition was -35.9% in experiment [1]; -59.9% in experiment [2]; -24.1% in experiment [3]; -0.6% in experiment [4]; -11.3% in experiment [5]; -36% in experiment [6].

Turning to `CCCCC1=C(c2ccccc2)/C(=N/Nc2ccc([N+](=O)[O-])cc2[N+](=O)[O-])c2ccccc21`, the growth inhibition was 12.7% in experiment [1]; -1.45% in experiment [2]; 5.65% in experiment [3]; -2.85% in experiment [4]; 1.2% in experiment [5]; 9% in experiment [6].

Take `Nc1nc2cc(F)ccc2o1`: the growth inhibition in experiment [1] was 1.05%; in experiment [2], -26.1%; in experiment [3], -9.7%; in experiment [4] it was -20.1%; in experiment [5], -21.6%; in experiment [6], -15.2%.

Regarding `CC(=O)Nc1ccc(S(=O)(=O)N/N=C(/C)c2ccccc2)cc1`, the growth inhibition was -8.8% in experiment [1]; -31.8% in experiment [2]; 1.05% in experiment [3]; 1.55% in experiment [4]; -23.4% in experiment [5]; -23.6% in experiment [6].
